Our source for the Potency values is PubChem BioAssay (NCATS).

Results filed as inconclusive are left out. Active and inactive are the calls of the source. Calls follow the shape of the dose curve; as a rule, active = well fitted inhibition curve with a large enough effect; inconclusive = small, poorly fitted or top-dose-only effect; inactive = flat fitted curve, though single readings scatter.
Potency is read from the fitted curve at half-maximal effect.

In the first assay the test system is CP191. The assay is described as follows: qHTS profiling for inhibitors of Plasmodium falciparum proliferation (AID 504749). Also: nearly all actives have a fitted effect of over 60% in size. The settings on record: P. falciparum in erythrocytes, SYBR Green DNA, 72 h; series mostly up to 28.7 µM. The method, boiled down: (§1)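 Parasite proliferation within erythrocytes, 72 h exposure. Endpoint: SYBR Green I fluorescence after overnight lysis at room temperature. Controls: 0.29 uM artemisinin, DMSO.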
In general terms: qHTS replaces the single test concentration by a dilution series.
Regarding `COC1C(OC(=O)/C=C/C=C/C=C/C=C/C(=O)O)CCC2(CO2)C1C1(C)OC1CC=C(C)C` (stereo unspecified), the Potency was 0.0501 µM (active).

Take `CCCOc1ccc2nc(NC(=O)OC)sc2c1`: the Potency result is “inactive”.

Turning to `C=CCNC1=C2C[C@@H](C)C[C@H](OC)[C@H](O)[C@@H](C)/C=C(\C)[C@H](OC(N)=O)[C@@H](OC)/C=C\C=C(/C)C(=O)NC(=CC1=O)C2=O`, the Potency is 2 µM (active).

For the next assay, the system named is CP194. The assay is described as above. The settings on record: P. falciparum in erythrocytes, SYBR Green DNA, 72 h; series mostly up to 28.7 µM. The method, boiled down:
as §1
`COC1C(OC(=O)/C=C/C=C/C=C/C=C/C(=O)O)CCC2(CO2)C1C1(C)OC1CC=C(C)C` (stereo unspecified): the Potency was 0.536 µM (active).

Take `CCCOc1ccc2nc(NC(=O)OC)sc2c1`: the Potency entry is “inactive”.

With `C=CCNC1=C2C[C@@H](C)C[C@H](OC)[C@H](O)[C@@H](C)/C=C(\C)[C@H](OC(N)=O)[C@@H](OC)/C=C\C=C(/C)C(=O)NC(=CC1=O)C2=O`, the Potency is 4.26 µM (active).
